Screens deposited in PubChem BioAssay by The Scripps Research Institute Molecular Screening Center.
Compounds with a hit are over-represented: about 3.5% of the library has one in this group of screens.
GPR151 ag = activates the human receptor GPR151; PathHunter beta-arrestin GPR151 cells, luminescence; AID 1508602; activation, % at 11.2 µM; 650,000 tested, 1% active; in the data active means activation above about 4.9%;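 further: 0% = median of compound wells and 100% = cells with positive control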
Target sequence (Q8TDV0 whole entry, looked up): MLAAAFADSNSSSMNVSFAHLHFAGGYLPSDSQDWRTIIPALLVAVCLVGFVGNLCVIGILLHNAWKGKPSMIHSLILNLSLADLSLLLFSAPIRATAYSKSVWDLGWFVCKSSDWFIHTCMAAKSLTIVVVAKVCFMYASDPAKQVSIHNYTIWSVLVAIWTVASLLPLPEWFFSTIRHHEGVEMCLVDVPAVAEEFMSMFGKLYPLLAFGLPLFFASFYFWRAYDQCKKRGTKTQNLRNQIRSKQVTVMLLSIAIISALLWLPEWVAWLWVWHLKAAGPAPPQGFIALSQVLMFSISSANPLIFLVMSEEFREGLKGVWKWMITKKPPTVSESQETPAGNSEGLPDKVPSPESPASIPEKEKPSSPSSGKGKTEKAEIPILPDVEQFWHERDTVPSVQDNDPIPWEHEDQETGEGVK
TEAD-YAP block = TEAD-YAP interaction inhibition; HEK-TIYL cells, TEAD-Gal4/YAP UAS-luciferase luminescence; inhibition, % at 9.12 µM; 640,000 tested, 1.4% active; in the data active means inhibition above about 32%;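 further: 0% = median of test compound wells and 100% = reference inhibitor wells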
FBW7 activator = human FBW7 E3 ligase activation, primary screen. 650,000 tested, 0.13% active. Q969H0. normalized activity (activation), % at 26.1 µM. AlphaScreen FBW7–phospho-cyclin E peptide binding, activator screen; in the data active means normalized activity above about 1.9%;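 further: purified mutant Fbw7 with reduced substrate affinity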
MITF inh = inhibitors of human MITF. 650,000 tested, 0.91% active. AlphaScreen MITF homodimerization, bead proximity signal. O75030. inhibition, % at 2.6 µM; in the data active means inhibition above about 50%;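 further: 0% = vehicle wells with protein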
GPR151 conf act = human GPR151 activation, confirmation screen; shares compounds with GPR151 ag; GPR151 PathHunter beta-arrestin cells, luminescence, 90 min; % of EA-reagent control over plate median; activation, % at 11.2 µM; 6,700 tested, under 10 active; AID 1508609;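 active means mean percent activation across replicates above the confirmation screen cutoff of 4.91%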
GPR119 ag = GPR119 activation, counter-screen for GPR151 activators; 6,700 tested, 0.3% active; activation, % at 11.2 µM; GPR119 PathHunter beta-arrestin cells, luminescence, 90 min; 0 = compound-well median, 100 = enzyme-acceptor control; shares compounds with GPR151 ag;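 active means mean percent activation in the counterscreen above 29.09%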;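 further: counterscreen on off-target GPR119 to flag nonselective hits from the GPR151 activator screen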
* = called active by the depositor; / = not tested or not shown.

SMILES | GPR151 ag | TEAD-YAP block | FBW7 activator | MITF inh | GPR151 conf act | GPR119 ag
O=C1NC(=O)/C(=C/c2cc3c(cc2Br)OCO3)N1 | -0.3 | -7.3 | -0.1 | -3.5 | / | /
COc1ccc(/C=C2/c3ccccc3-c3cc4c(C)cc(C)nc4cc32)cc1OC | 5.8* | -9.2 | -0.1 | 3.5 | 0.6 | 1.2
Cc1ccccc1OCc1nn2c(Cc3ccccc3)nnc2s1 | -0.2 | 8.5 | -0.1 | 15.4 | / | /
Fc1cc(-c2ccnc(Nc3ccc(-n4cnc(Br)n4)cc3)n2)cc(N2CCOCC2)c1 | 0.2 | 6.5 | 0.0 | -7.7 | / | /
COc1cc2c(cc1OC)C(COc1ccc(F)cc1)NCC2 (stereo not drawn) | 7.1* | 6.0 | 0.0 | 0.6 | 0.0 | 1.1
CCCCN1C(=O)C2C(C(=O)Nc3ccc(Cl)c(Cl)c3)C3C=CC2(O3)C1C(=O)NC1CCCCC1 (stereo not drawn) | -2.0 | 3.1 | 0.1 | 15.9 | / | /
CC(C)=CCCC(C)CN1CCc2nnc(CNC(=O)c3ccccn3)n2CC1 (stereo not drawn) | 6.8* | 1.8 | -0.1 | 8.0 | 1.0 | 8.0
COc1ccc2nc(NC(=O)c3ccc(S(=O)(=O)N4CC(C)CC(C)C4)cc3)sc2c1 (stereo not drawn) | 1.1 | -4.8 | -0.1 | -16.5 | / | /
COc1ccccc1C(=O)Nc1nnc(-c2ccc(Cl)cc2)o1 | 5.5* | -18.2 | -0.1 | -2.1 | 0.4 | 4.8
Cc1nn(C)c(C)c1-c1nc(NCCO)c2ncn(-c3ccccc3)c2n1 | 5.2* | 28.7 | 0.0 | 2.9 | 0.8 | -3.3
O=C(Nc1ccc(-c2ccccc2)cc1)c1ccc(F)cc1 | 1.4 | -22.0 | 0.1 | -20.5 | / | /
Cc1ccc(C(=O)NCc2ccco2)c(Cl)c1 | 8.7* | -21.1 | 0.1 | -3.8 | -0.4 | 5.0
Brc1ccccc1-c1nnc2sc(-c3ccc4c(c3)OCCO4)nn12 | 5.7* | -3.1 | -0.1 | -1.2 | 0.8 | 4.2
COc1ccccc1OC(C)C(=O)NC1CCCCC1 (stereo not drawn) | 6.4* | -4.5 | -0.2 | -12.1 | -1.0 | -6.6
Cc1cnc(NC2CCC(O)CC2)nc1Nc1ccc(N2CCOCC2)cc1 (stereo not drawn) | -1.0 | -1.4 | -0.1 | 17.2 | / | /
CCOC(=O)COc1cc(C)cc2oc(=O)cc(-c3ccccc3)c12 | 5.2* | 6.6 | 0.0 | 15.2 | -1.0 | -12.8
CC(=O)Oc1ccc(-c2cccc(C(=O)Nc3ccc(C(=O)O)cc3)c2)cc1 | -0.5 | 0.8 | 0.0 | -25.1 | / | /
Cn1c(CN2CCCCC2)c(-c2ccccc2)c2cc([N+](=O)[O-])ccc21 | 0.1 | 1.1 | -0.1 | -9.6 | / | /
O=C(Nc1ccccc1Cl)c1cc2ccccc2cc1O | -5.3 | -62.5 | -0.1 | -1.1 | / | /
N#CCSc1nccc2c(OCc3ccc(F)cc3)cccc12 | 2.1 | -41.4 | -0.1 | -4.8 | / | /
COc1cc(/C=C2/SC(N3CCOCC3)=NC2=O)ccc1OCc1ccccc1 | -0.1 | 4.4 | -0.7 | 13.3 | / | /
COc1cc(OC)cc(C(=O)NCC2CCCN(C(=O)C3=CCCC3)C2)c1 (stereo not drawn) | -0.7 | -1.4 | 0.0 | 2.1 | / | /
COc1cc(NC(=O)Cc2ccc(F)cc2)c(OC)cc1Cl | 5.0* | -4.8 | 0.8 | 2.2 | 0.3 | -4.9
COC(=O)C1=C(N)Oc2cc(C)n(Cc3ccccc3)c(=O)c2C1c1cccc(OC)c1 (stereo not drawn) | -0.3 | 17.4 | 0.6 | 14.6 | / | /
COC(=O)c1ccc2c(c1)C(C)(C)C1(C=Cc3cc([N+](=O)[O-])ccc3O1)N2C (stereo not drawn) | 5.3* | 3.1 | 0.0 | 9.9 | 0.9 | 10.3
SMILES | GPR151 ag | TEAD-YAP block | FBW7 activator | MITF inh | GPR151 conf act | GPR119 ag
Cc1cccc(NC(=O)CCC(=O)OCC(=O)c2ccccc2)c1 | -0.1 | 5.6 | 0.2 | 14.0 | / | /
CC(=O)Nc1ncc(Cc2ccccc2F)s1 | 0.2 | -0.4 | -0.2 | 10.1 | / | /
COc1ccccc1NC(=O)C(=O)N/N=C/c1ccc(C(=O)O)cc1 | 5.3* | 4.1 | 0.1 | 13.6 | 0.2 | -4.9
O=C(NCCO)c1ccn[nH]1 | 6.0* | 10.8 | 0.0 | 0.5 | -0.5 | -8.1
CC1CCCC(C)N1C(=O)C(c1ccccc1)c1ccccc1 (stereo not drawn) | 0.3 | 6.1 | 0.0 | -0.3 | / | /
Cc1cc(C(F)(F)F)nc(SCc2ccc(C(=O)O)o2)n1 | -0.7 | 7.9 | 0.1 | 6.5 | / | /
CCOC(=O)c1c(NC(=O)COc2ccc(Cl)cc2)sc2c1CCC2 | -0.1 | -8.1 | 0.0 | -8.4 | / | /
O=S(=O)(NCC1CCCN(Cc2ccccn2)C1)c1cccc2cccnc12 (stereo not drawn) | -2.2 | -1.1 | -0.2 | 3.2 | / | /
COc1cc2nc(Nc3nccc4ccccc34)nc(NCCCN3CCCC3=O)c2cc1OC | 5.6* | -3.9 | 0.0 | 3.5 | -0.4 | -1.3
COc1ccc2c(c1)C(C)(Cc1ccccc1)C(=O)N2 (stereo not drawn) | 0.3 | 1.4 | -0.1 | 5.7 | / | /
CSc1ccc(/C=N\NC(=O)CNc2ccc(C)cc2)cc1 | 5.8* | -3.3 | 0.1 | 5.9 | 0.2 | -11.8
CC(=O)Nc1ccccc1NC(=O)C(C)Oc1cccc(C)c1 (stereo not drawn) | 26.6* | -1.5 | -0.1 | 5.2 | -0.6 | -12.6
OC1CCCN(c2nc3nonc3nc2N2CCCCCC2)C1 (stereo not drawn) | -1.0 | 7.2 | -0.2 | 17.2 | / | /
CSc1nsc(SC)c1C(=O)N1CCN(S(=O)(=O)c2ccc(C)cc2)C1C (stereo not drawn) | 5.0* | 2.9 | -0.3 | 3.1 | 1.4 | 9.8
O=C(CC1C(=O)NCCN1Cc1ccc(Cl)c(F)c1)NCC1(O)CCCCC1 (stereo not drawn) | 0.1 | -6.2 | -0.1 | -6.3 | / | /
CSc1nc(C(=O)N2CCc3nnc(CNC(=O)c4cccc(F)c4)n3CC2)cs1 | 5.2* | 2.8 | 0.0 | 8.7 | 0.7 | 4.0
COc1ccc(OC(C)C(=O)Nc2cc(Cl)ccc2C)cc1 (stereo not drawn) | 9.3* | 15.2 | 1.2 | 6.4 | -0.8 | -4.2
CCCCCn1c(=O)c2c(nc3n(Cc4ccc(OC)cc4)c(C)cn23)n(C)c1=O | 4.9* | 6.8 | 0.2 | 0.6 | -0.8 | -7.2
CCN(Cc1cnn(C)c1)c1nc2nonc2nc1N1CCOCC1 | 2.6 | -3.4 | 0.0 | -6.1 | / | /
CCc1ccc(C(=O)NC(CC(C)C)C(=O)Nc2cc(C)on2)cc1 (stereo not drawn) | 5.3* | 0.1 | -0.4 | 3.5 | 0.3 | -0.7
Cc1nc2cc(-c3cccc(F)c3)nn2c(C)c1CCC(=O)NCc1ccc2c(c1)OCO2 | -0.2 | 1.0 | -0.1 | 13.4 | / | /
CCC1CCCCN1CCN1C(=O)C2C(C(=O)Nc3cccc(C)c3)C3C=CC2(O3)C1C(=O)NC1CCCC(C)C1C (stereo not drawn) | 12.9* | 6.4 | -0.3 | 1.4 | -0.2 | -5.4
CCOC(=O)c1c(NC(=O)/C(C#N)=C/c2cccnc2)sc2c1CCCC2 | 2.7 | 4.4 | -0.1 | -4.6 | / | /
CC1CCCC(C)N1c1nnc(NC(=O)Nc2ccc(F)cc2)s1 (stereo not drawn) | 5.3* | -22.9 | 0.2 | 4.0 | -0.1 | -11.7
CCCn1ncc(CN2CCC(n3nccc3NC(=O)CCc3ccccc3)CC2)c1C | 6.6* | -4.4 | -0.2 | 19.3 | -0.8 | -12.4
